40 sequences from the OligoGym collection can be followed below.
Note: reference of the scale not given here.

The target of one assay is SLC34A1. As to the kind of experiment: pooled miR-30 sensor sort-seq; sequence = guide strand. To be noted: shRNA.
Sequence TTGAGCATCTTGACTAGGAGGA gave a sensor-assay potency score (higher = more potent) of 0.961.

Take TGGACCACGAAGGTCATGCTGG: the sensor-assay potency score (higher = more potent) was -0.818.

For the sequence TAGTCATGTGTACACGTGCAGA, the sensor-assay potency score (higher = more potent) is -1.32.

Turning to TTAAAGCAGTCATGCACCGTGG, the sensor-assay potency score (higher = more potent) was -0.651.

In the case of TCTCAATGCTGATCACACCAAG, the sensor-assay potency score (higher = more potent) was -0.785.

In the case of TCTGTGATGATCTTGAGCAGGT, the sensor-assay potency score (higher = more potent) stood at 0.374.

For the sequence TAGAGGACGGCAAACCAGCGGT, the sensor-assay potency score (higher = more potent) is -0.623.

Sequence TTGATGAGCACCACGAAGGCCA yielded a sensor-assay potency score (higher = more potent) of -0.0356.

The target of a further assay is SLC35D2. The description is as above. To be noted: shRNA.
The sequence TTACTTGTGCTTGATAATCCAC came in with a sensor-assay potency score (higher = more potent) of -0.229.

Take TAGGATAAACACAACATTCTTC: the sensor-assay potency score (higher = more potent) came out at 0.0517.

TTTCTTATCAAAATCAGGGAAG yielded a sensor-assay potency score (higher = more potent) of -0.741.

As for TACATTTCTTGAGACTGCCATT, the sensor-assay potency score (higher = more potent) is -1.38.

With TATAGTATCATTATGGTGGCTG, the sensor-assay potency score (higher = more potent) came out at 0.443.

TAGCTGCACAGAACCGTGGAGT gave a sensor-assay potency score (higher = more potent) of -0.729.

In turn, TAATAGCTGCACAGAACCGTGG showed a sensor-assay potency score (higher = more potent) of -0.868.

Turning to TTGTGCTTGATAATCCACTTAT, the sensor-assay potency score (higher = more potent) is -0.388.

Consider TTAGCTTGGACACATATAGTAT, for which the sensor-assay potency score (higher = more potent) is -0.569.

For the sequence TTAACTAATTTTATTAGACTAA, the sensor-assay potency score (higher = more potent) is -1.13.

Sequence TAGACTAAAGACATGTCTGTTT gave a sensor-assay potency score (higher = more potent) of -0.123.

TAAACTGAAACAACTGGCCCTT yielded a sensor-assay potency score (higher = more potent) of 0.105.

In another assay the target is SLC38A11. Described as above. Conditions: shRNA.
In turn, TTAAAGTAGAAAGTTGTGTTGT registered a sensor-assay potency score (higher = more potent) of 0.823.

In turn, TCTGCTGAACATGAGACTCTGA gave a sensor-assay potency score (higher = more potent) of 0.182.

Take TTGAGTATTTGTAATAGCCATG: the sensor-assay potency score (higher = more potent) is -1.21.

With TACAACAATGTGGAAAACCGAT, the sensor-assay potency score (higher = more potent) was -0.853.

TCAAGTATCCACATGTAGCAAA: the sensor-assay potency score (higher = more potent) was -0.803.

In turn, TAAACCTGTAGAGATGAGGGAG displayed a sensor-assay potency score (higher = more potent) of 0.481.

The sequence TTCTAGAGAACTGTAAACTAAG gave a sensor-assay potency score (higher = more potent) of -0.917.

TAATTTTCAAATAAGTCCCCTT: the sensor-assay potency score (higher = more potent) came to 0.231.

In turn, TTTATCAATAAAACAAGGGAAA came in with a sensor-assay potency score (higher = more potent) of -1.2.

Turning to TTGTGTTGTCTGCTGAACATGA, the sensor-assay potency score (higher = more potent) is -0.294.

For the sequence TTGAGTTCTAGAACTATCCCGA, the sensor-assay potency score (higher = more potent) came to 0.433.

As to TTTTATTGACCAAAGACTGGTA, the sensor-assay potency score (higher = more potent) is -0.145.

The target in another assay is SLC39A12. The description is as above. To be noted: shRNA.
In turn, TAGAAATATCTCCACCAGCTGC yielded a sensor-assay potency score (higher = more potent) of -1.07.

Turning to TGAAGAACAGATCTCTTCCTGA, the sensor-assay potency score (higher = more potent) came to 0.419.

Take TTGTCCCAGACAAACACCCTGG: the sensor-assay potency score (higher = more potent) was -0.6.

TTTTGATACAAGTACTTCTGGT returned a sensor-assay potency score (higher = more potent) of -0.57.

On to TTGCTTGTCACTTAACTTGCTT, for which the sensor-assay potency score (higher = more potent) is -0.0821.

TTTATTACTCATGTTGAGCTTT returned a sensor-assay potency score (higher = more potent) of -0.0356.

In turn, TTGCAGTTGATTTTACTCCAAC had a sensor-assay potency score (higher = more potent) of -1.11.

Sequence TTTGATACAAGTACTTCTGGTC showed a sensor-assay potency score (higher = more potent) of 0.47.
